Some compounds were tested as several samples or in several runs, with calls that do not always agree. Calls of active or inactive are those of the source. Rule for the calls: active = hit-call score of the fitted dose curve at least 0.9, where 1 is the maximum; inactive = score below 0.9.

This passage reports AC50 and outcome results from PubChem BioAssay (EPA / NIEHS).

The nature of this experiment: CEETOX_H295R_ESTRADIOL: CeeTox H295R High-throughput Steroidogenesis Assay for Estradiol (AID 2283440).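 Note: estradiol secreted into medium quantified by LC-MS/MS after dansyl derivatisation.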 As to conditions: actives raise or lower the signal. As for the experimental part:
CEETOX_H295R is a cell-based, multiplexed-readout assay that uses H295R, a human adrenal gland cell line, with measurements taken at 48 hours after chemical dosing in a 96-well plate.CEETOX_H295R_ESTRADIOL is one of 23 assay component(s) measured or calculated from the CEETOX_H295R assay. It is designed to make measurements of hormone induction, a form of inducible reporter, as detected with absorbance signals by HPLC-MS-MS technology.Data from the assay component CEETOX_H295R_ESTRADIOL was analyzed into 1 assay endpoint. This assay endpoint, CEETOX_H295R_ESTRADIOL, was analyzed with bidirectional fitting relative to DMSO as the negative control and baseline of activity. […] To generalize the intended target to other relatable targets, this assay endpoint is annotated to the steroid hormone intended target family, where the subfamily is estrogens.
Cell culture and media preparation procedures were conducted in accordance with OECD Test No. 456 guidelines, with minor modifications. H295R cells (ATCC CRL-2128) were expanded for 5 passages and frozen in batches in liquid nitrogen. Prior to the steroidogenesis assay, H295R cells were thawed and passed at least 4 times. The maximum passage was 10. Cells were maintained in a 1:1 mixture of DMEM/F12 supplemented with 5ml/L ITS+ Premix (BD Bioscience) and 12.5 ml/L Nu-Serum (BD Bioscience). After seeding cells into 96-well plates at 50-60% confluency, cells were allowed to adhere overnight. Prior to chemical testing, culture medium was replaced with 175 uL medium containing 10 uM forskolin to stimulate steroidogenesis for 48 hours. Following prestimulation, forskolin medium was replaced with medium containing test chemical solubilized in DMSO (ensuring a final concentration of 0.1% DMSO). Test chemicals were incubated for 48 hours, then the medium was removed and split into 2 vials containing approximately 75uL each, and stored at -80 C prior to hormone analysis. For steroid quantification, media samples were shipped to OpAns, LLC (Durham, NC) on dry ice, and samples were thawed to room temperature prior to liquid-liquid extraction. Steroid hormones were extracted from media samples using methyl tertbutyl ether (MTBE). An extra derivatization with dansyl chloride was included for estrogen (estrone and estradiol) detection only. Steroid hormones were separated by HPLC, eluted using a reverse phase C18 gradient with electrospray positive ionization, followed by quantification by tandem mass spectrometry (MS/MS). Data were acquired on a MassHunter Workstation Acquisition version B03.01 (Agilent Technologies, Inc.) and processed using MassHunter Quantitative Analysis for QQQ. Accuracy was determined for each hormone analyte from 3 standards to determine upper and lower limits of quantification (ULOQ and LLOQ, respectively) using a 7-point standard curve. Precision and accuracy of the extraction and quantification methods were calculated as the percent relative standard deviation (%RSD) of the spiked standards and percent spiked standard recovered, respectively. […] Test medium was removed following chemical exposure, and cell viability was evaluated in the same wells by MTT. MTT procedures were as follows: after removal of test medium, 500 uL of 0.5 mg/ml of 3-[4,5-dimethylthiazol-2-y]2,5-diphenyltetrazoliumbromide solution was added to the cells. Following a 4-hour incubation at 37 C and 5% CO2 to allow formazan-crystal formation, the MTT solution was removed and blue formazan salt crystals were solubilized using 500uL anhydrous isopropanol with shaking for 20 minutes. Absorbance was read at 570 and 650nm using a Packard Fusion microplate reader. Background correction of absorbance units was used to determine percent change relative to controls. […] When a test chemical reduced cell viability to 20% - 70%, the test chemical was diluted 10-fold and re-evaluated, but if cell viability was <20%, then the test chemical was diluted 100-fold and re-evaluated. […]
`Oc1ccccc1-c1ccccc1`: the AC50 was 32 µM (active) and the result was inactive. For the compound `CC(C)Oc1cc(-n2nc(C(C)(C)C)oc2=O)c(Cl)cc1Cl`, the outcome was inactive. As for `CC1COC(Cn2cncn2)(c2ccc(Oc3ccc(Cl)cc3)cc2Cl)O1` (configuration not stated), the outcome was inactive. With `CCOc1cc(Oc2ccc(C(F)(F)F)cc2Cl)ccc1[N+](=O)[O-]`, the half-maximal activity concentration (AC50) was 1.78 µM (active).

On to `CCCCNC(=O)n1c(NC(=O)OC)nc2ccccc21`, for which the result was inactive. As for `CCNc1nc(Cl)nc(NCC)n1`, the compound was classed as inactive. For `CNC(=S)S`, the call was inactive. On the same count and under the same terms, as for `CCNc1nc(Cl)nc(NC(C)C)n1`, the entry is “inactive”; as for `Cc1c(F)c(F)c(COC(=O)C2C(/C=C(\Cl)C(F)(F)F)C2(C)C)c(F)c1F` (configuration not stated), “inactive”; as for `COP(=S)(OC)Oc1nc(Cl)c(Cl)cc1Cl`, “inactive”. In the case of `COc1nc(NC(C)C)nc(NC(C)C)n1`, the AC50 is 6.99 µM (active). On to `CC1=C(C(=O)Nc2ccccc2)SCCO1`, for which the AC50 was 21.2 µM (active). Still for that read-out and setting: then `CCOP(=S)(OCC)SCn1c(=O)oc2cc(Cl)ccc21`, with 1.23 µM (active). Turning to `N#CC(CCc1ccc(Cl)cc1)(Cn1cncn1)c1ccccc1` (configuration not stated), the call was inactive. Consider `CCOC(=O)C(Cl)Cc1cc(-n2nc(C)n(C(F)F)c2=O)c(F)cc1Cl` (configuration not stated), for which the result was inactive. As for `C=CC1(C)OC(=O)N(c2cc(Cl)cc(Cl)c2)C1=O` (configuration not stated), the result was inactive.

For orientation: AC50 means the concentration giving half of the maximal activity seen.
